Assay [1] addresses T1, Tyrosine-protein phosphatase non-receptor type substrate 1 (Homo sapiens) + Leukocyte surface antigen CD47 (Homo sapiens) (UniProt P78324+Q08722). Briefly: CD47-SIRPalpha protein protein interaction - LANCE assay qHTS validation (AID 1347057; active = well fitted curve in the direction sought with a large enough effect in the signal ratio, with a control signal flat, not every such curve was filed as active; the % refers to the signal ratio; also: series mostly up to about 38 µM; 0% is about no effect). A digest of the protocol: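 First, His-tagged CD47 and Eu-labelled anti-His antibody met the compound for 30 min; next, site-specifically biotinylated SIRPalpha was added for 30 min; finally streptavidin-APC was added before reading the TR-FRET ratio.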
A general note: TR-FRET usually uses a lanthanide donor and a delayed reading to cut background.

The target in assay [2] is T1, Tyrosine-protein phosphatase non-receptor type substrate 1 (Homo sapiens) + Leukocyte surface antigen CD47 (Homo sapiens). Briefly: CD47-SIRPalpha protein protein interaction - HTRF assay qHTS validation (AID 1347058; active = well fitted curve in the direction sought with a large enough effect in the signal ratio, not every such curve was filed as active; the % refers to the signal ratio; also: series mostly up to about 38 µM; 0% is about no effect). A digest of the protocol:
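TR-FRET read (Ch1/Ch2 ratio) of soluble extracellular CD47 and Avi-biotinylated SIRPalpha domains in PBS pH 7.4 with 0.05% IGEPAL; 7-point compound titration. Sequential 30 min room-temperature steps; non-biotinylated SIRPalpha as control inhibitor.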

For assay [3] the target is unchanged. Briefly: CD47-SIRPalpha protein protein interaction - Alpha assay qHTS validation (AID 1347059).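 Also: bead proximity luminescence from CD47 binding SIRPalpha after compound preincubation with SIRPalpha; % is scaled to controls: 0 for no effect and ±100 for the full control effect.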 A digest of the protocol:
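Soluble extracellular domains: Avi-tag biotinylated SIRPalpha (25 nM) preincubated 30 min RT with compound, then 6His-CD47 (12.5 nM) 30 min; Ni-NTA acceptor and streptavidin donor beads (10 ug/mL) 30 min, AlphaScreen read. PBS pH 7.4, 0.05% IGEPAL.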
Background: Quantitative high-throughput screening tests each substance at several concentrations.

For assay [4], the target named is Parathyroid hormone/parathyroid hormone-related peptide receptor (Homo sapiens) (UniProt Q03431). Briefly: qHTS for PTHR1 Agonists: Optimization Screen against the NCGC LOPAC library (AID 1347079).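 Also: GloSensor cAMP luminescence in HEK-293 GP2 cells expressing human PTHR1 with IBMX; 0% is about no effect.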 Summed up: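 Agonist readout: GloSensor cAMP luminescence, read after 15 min at room temperature. HEK-293-derived GP2 line carries PTHR1; compounds tested as a titration for 1 hr at 37C in presence of IBMX. M-PTH (1-15) served as control.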

For assay [5], the target named is N-terminal Xaa-Pro-Lys N-methyltransferase 1 (Homo sapiens) (UniProt Q9BV86). Put plainly: qHTS Assay for Inhibitors of N-terminal methyltransferase 1 (NTMT1): LOPAC validation of the NTMT1 SAHH-coupled ThioGlo3 Assay (AID 1347143). Also: nearly all actives have a fitted effect of over 70% in size. Also: potency is read from the fitted curve at half-maximal effect. As to activity change, negative = inhibition: % is scaled to controls: 0 for no effect and ±100 for the full control effect. A digest of the protocol: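 Fluorescence read-out (excitation 340nm, emission 450nm) of SAH-derived thiol, measured via SAHH coupling and ThioGlo3, taken immediately and after a 30 min room-temperature reaction, then normalized to the background read. Enzyme: NTMT1 at 125nM; cofactor SAM 100uM in the added reagent.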

Assay [6] deals with Zika virus NS2B-NS3 protease (unlinked). Put plainly: Optimization of GU AMC qHTS for Zika virus inhibitors: Unlinked NS2B-NS3 protease assay (AID 1347151). Also: nearly all actives have a fitted effect of over 80% in size. Also: potency is read from the fitted curve at half-maximal effect.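 As to activity change, negative = inhibition: series mostly up to about 52 µM; 0% = no-inhibitor control and -100% = no-enzyme control.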 A digest of the protocol: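 Noncovalent NS2B hydrophilic domain–NS3 protease complex (25 nM final) in 10 mM Tris-HCl pH 8.0, 0.01% Tween 20; AMC substrate, room temperature 15 min (~20% conversion); fluorescence change normalized, 4-parameter Hill fit.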

The test system of assay [7] is Zika virus NS2B-NS3 protease. Briefly: Primary screen GU AMC qHTS for Zika virus inhibitors (AID 1347154).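 Also: 0% = no-inhibitor control and -100% = no-enzyme control; nearly all actives have a fitted effect of over 70% in size.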 Summed up: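 Unlinked Zika NS2B hydrophilic domain/NS3 protease domain noncovalent complex (25 nM final) in 10 mM Tris-HCl pH 8.0, 0.01% Tween 20, with AMC peptide substrate. Fluorescence (ex 340, em 450 nm) change over 15 min, room temperature; percent inhibition fitted to 4-parameter Hill equation.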

A further assay addresses Furin (Homo sapiens) (UniProt P09958). Put plainly: Furin counterscreen qHTS for Zika virus inhibitors (AID 1347149). Also: nearly all actives have a fitted effect of over 70% in size. Also: potency is read from the fitted curve at half-maximal effect.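 As to activity change, negative = inhibition: purified recombinant full-length human furin enzyme at 5 nM; fluorescence gain from furin cutting a BOC-RVRR-AMC peptide substrate over 15 min; top concentration of the series differs between compounds; plate controls were no-inhibitor control for no effect and no-enzyme control for full effect.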 A digest of the protocol:
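Fluorogenic cleavage of BOC-RVRR-AMC (2 microM final, Km ~15 µM) was monitored (ex 340, em 450 nm) at 37C after 15 min RT preincubation of 5 nM furin with compounds in HEPES pH 7.0 buffer with CaCl2 and Triton X-100. Percent inhibition was fitted to a 4-parameter Hill curve.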
A general note: The purpose of a counterscreen is to sort out artefacts and off-target activity.

The test system of assay [8] is Zika virus NS2B-NS3 protease (linked construct). Put plainly: Confirmatory screen NINDS AMC qHTS for Zika virus inhibitors (AID 1347152). Also: potency is read from the fitted curve at half-maximal effect; nearly all actives have a fitted effect of over 70% in size. Summed up:
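Linked NS2B-NS3 protease, 1 nM, in 10 mM Tris-HCl pH 8.0, 0.01% Tween 20; compounds preincubated 15 min at room temperature. Nle-KRR-AMC 10 microM (Km 18.3 µM); 15-min fluorescence change (340/450 nm) fitted to 4-parameter Hill.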

The subject of assay [9] is Zika virus NS2B-NS3 protease (unlinked complex). Put plainly: Confirmatory screen GU AMC qHTS for Zika virus inhibitors (AID 1347153). Summed up: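 Noncovalent NS2B hydrophilic domain/NS3 protease complex (25 nM) in 10 mM Tris-HCl pH 8.0, 0.01% Tween 20 was preincubated 15 min at room temperature with compounds. Then 10 µM AMC substrate (Km 18.3 µM) was added; fluorescence was read over 15 min and fitted to a 4-parameter Hill equation.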

Structures are written as SMILES. Unmarked numbers belong to inactive results. Records with an inconclusive call do not appear. Active and inactive are the calls of the source. Unless noted, calls follow the shape of the dose curve; as a rule, active = well fitted curve in the direction sought with a large enough effect; inconclusive = small, poorly fitted or top-dose-only effect, or another doubt; inactive = no such curve, though single readings can be large; an effect the other way counts as inactive or inconclusive.

Chain of N-terminal Xaa-Pro-Lys N-methyltransferase 1 (Homo sapiens) (Q9BV86 whole entry, looked up): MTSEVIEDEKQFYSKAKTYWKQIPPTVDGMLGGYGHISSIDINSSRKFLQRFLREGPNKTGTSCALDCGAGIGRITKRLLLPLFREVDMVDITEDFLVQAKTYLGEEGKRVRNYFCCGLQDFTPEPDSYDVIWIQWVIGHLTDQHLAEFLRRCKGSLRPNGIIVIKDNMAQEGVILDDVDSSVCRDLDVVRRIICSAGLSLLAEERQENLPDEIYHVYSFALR
T1 sequence (P78324 whole entry, looked up): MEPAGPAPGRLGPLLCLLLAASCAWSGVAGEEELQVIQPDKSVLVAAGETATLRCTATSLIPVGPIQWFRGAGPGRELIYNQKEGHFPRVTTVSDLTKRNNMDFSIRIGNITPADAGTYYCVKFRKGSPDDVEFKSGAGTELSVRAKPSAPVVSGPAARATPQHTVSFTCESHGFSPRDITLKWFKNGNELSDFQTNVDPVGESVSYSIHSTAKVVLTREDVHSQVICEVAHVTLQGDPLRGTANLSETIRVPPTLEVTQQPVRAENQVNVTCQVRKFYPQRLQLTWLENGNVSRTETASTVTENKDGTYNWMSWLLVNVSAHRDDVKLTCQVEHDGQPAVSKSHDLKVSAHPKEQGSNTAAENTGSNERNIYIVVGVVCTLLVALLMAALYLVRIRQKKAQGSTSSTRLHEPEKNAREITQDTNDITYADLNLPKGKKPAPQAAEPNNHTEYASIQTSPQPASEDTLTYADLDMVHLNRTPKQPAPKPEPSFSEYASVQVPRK
T1 sequence (Q08722 whole entry, looked up): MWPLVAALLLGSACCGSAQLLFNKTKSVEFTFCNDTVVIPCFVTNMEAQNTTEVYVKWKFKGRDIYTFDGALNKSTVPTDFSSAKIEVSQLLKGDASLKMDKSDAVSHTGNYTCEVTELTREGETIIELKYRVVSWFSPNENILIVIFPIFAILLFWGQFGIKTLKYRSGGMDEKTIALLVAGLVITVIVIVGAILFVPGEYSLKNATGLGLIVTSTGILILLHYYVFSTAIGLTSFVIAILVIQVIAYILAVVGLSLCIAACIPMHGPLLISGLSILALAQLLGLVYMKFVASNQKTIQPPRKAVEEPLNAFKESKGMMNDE
Chain of Parathyroid hormone/parathyroid hormone-related peptide receptor (Homo sapiens) (Q03431 whole entry, looked up): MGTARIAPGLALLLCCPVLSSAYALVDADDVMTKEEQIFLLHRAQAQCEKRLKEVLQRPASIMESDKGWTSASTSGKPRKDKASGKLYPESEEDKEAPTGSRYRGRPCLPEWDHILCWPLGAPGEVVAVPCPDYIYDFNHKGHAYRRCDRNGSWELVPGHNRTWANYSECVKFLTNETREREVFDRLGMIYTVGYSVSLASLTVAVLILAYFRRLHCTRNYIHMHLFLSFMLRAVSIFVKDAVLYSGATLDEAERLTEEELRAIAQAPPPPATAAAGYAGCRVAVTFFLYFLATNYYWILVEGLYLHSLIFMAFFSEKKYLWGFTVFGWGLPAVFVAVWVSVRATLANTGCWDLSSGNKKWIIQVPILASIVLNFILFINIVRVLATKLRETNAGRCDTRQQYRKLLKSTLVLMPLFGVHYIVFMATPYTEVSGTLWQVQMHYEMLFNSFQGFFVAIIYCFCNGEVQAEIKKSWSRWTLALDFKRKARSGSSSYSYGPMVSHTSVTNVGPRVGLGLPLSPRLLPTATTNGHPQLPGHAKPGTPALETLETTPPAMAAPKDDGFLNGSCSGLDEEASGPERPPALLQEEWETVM
Chain of Furin (Homo sapiens) (P09958 whole entry, looked up): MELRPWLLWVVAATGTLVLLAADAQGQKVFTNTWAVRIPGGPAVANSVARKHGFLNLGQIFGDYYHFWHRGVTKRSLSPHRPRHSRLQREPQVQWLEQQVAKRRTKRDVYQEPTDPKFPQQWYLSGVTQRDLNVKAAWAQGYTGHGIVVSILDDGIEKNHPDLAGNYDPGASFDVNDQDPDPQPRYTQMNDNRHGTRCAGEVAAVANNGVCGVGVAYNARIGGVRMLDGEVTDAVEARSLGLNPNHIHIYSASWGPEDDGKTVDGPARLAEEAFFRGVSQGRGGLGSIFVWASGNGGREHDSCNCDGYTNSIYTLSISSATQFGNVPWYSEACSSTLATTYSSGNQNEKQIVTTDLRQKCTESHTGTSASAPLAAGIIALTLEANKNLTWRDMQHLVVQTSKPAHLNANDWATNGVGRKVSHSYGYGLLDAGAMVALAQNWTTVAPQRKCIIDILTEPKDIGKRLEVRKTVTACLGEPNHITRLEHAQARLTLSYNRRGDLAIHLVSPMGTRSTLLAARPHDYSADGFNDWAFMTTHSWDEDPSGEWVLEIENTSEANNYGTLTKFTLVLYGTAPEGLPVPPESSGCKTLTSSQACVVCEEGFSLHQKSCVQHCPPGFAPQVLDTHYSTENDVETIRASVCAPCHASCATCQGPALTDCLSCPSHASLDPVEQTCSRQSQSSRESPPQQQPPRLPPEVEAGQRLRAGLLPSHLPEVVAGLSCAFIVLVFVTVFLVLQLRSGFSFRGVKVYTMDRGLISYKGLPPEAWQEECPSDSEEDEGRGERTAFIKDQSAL

Take `COc1cc(C(O)C(=O)O)ccc1O` (stereo not given): the Potency entry in assay [1], in [3], in assay [4], in assay [5], in [6] and in assay [7] was “inactive” each time. Further, in [2], the result was inactive.

As to `c1ccc(C2CN3CCSC3=N2)cc1` (stereo not given), the Potency result in assay [1], in [3], in assay [4] and in assay [6] was “inactive” each time. For the same molecule, in assay [2], the result was inactive.

For the molecule `Cn1c(=O)c2[nH]c(C3CCCC3)nc2n(C)c1=O`, the Potency entry in assay [1], in [3], in assay [4], in assay [5], in assay [6] and in [7] was “inactive” in each case. Further, the result in assay [2] was inactive.

As to `C[C@@]1(C2CCCC2)Cc2cc(OCC(=O)O)c(Cl)c(Cl)c2C1=O`, the Potency result in assay [1], in assay [3], in [4], in [5], in assay [6] and in assay [7] was “inactive” in each case. In addition, the result in [2] was inactive.

As for `COc1ccc(CCn2nnnc2C2(c3ccc(C)cc3)CC2)cc1`, the Potency result in assay [1], in assay [3], in assay [4] and in assay [6] was “inactive” each time. In addition, the outcome in assay [2] was inactive.

Consider `CN1C2CCC1CC(OC(c1ccccc1)c1ccccc1)C2` (stereo not given), for which the Potency entry in assay [1], in [3], in assay [4] and in assay [6] was “inactive” in each case. For the same molecule, in assay [2], the result was inactive.

Take `CCCC(=O)NCCc1c2n(c3ccc(OC)cc13)CCCc1ccccc1-2`: the Potency result in assay [1], in [3] and in [4] was “inactive” each time. Moreover, the outcome in assay [2] was inactive. Further, in assay [6], the Potency is 26.7 µM (active).

Consider `Cn1c(=O)c2c(nc(/C=C/c3cccc(Cl)c3)n2C)n(C)c1=O`, for which the Potency result in assay [1], in assay [3] and in assay [4] was “inactive” in each case. The outcome in [2] was inactive. The Potency in assay [6] is 11.9 µM (active).

In the case of `CCCN(CCc1ccccc1)C1CCc2c(O)cccc2C1` (stereo not given), the Potency result in assay [1], in [3], in [4], in assay [5] and in assay [7] was “inactive” in each case. Besides, in assay [2], the result was inactive.

On to `CC(C)(C)NCC(O)COc1cccc2[nH]c(=O)[nH]c12` (stereo not given), for which the Potency entry in [1], in assay [3], in assay [4], in [5], in assay [6] and in [7] was “inactive” each time. In addition, the result in assay [2] was inactive.

In the case of `CCC1(O)CC2CN(CCc3c([nH]c4ccccc34)[C@@](C(=O)OC)(c3cc4c(cc3OC)N(C=O)C3[C@]45CCN4CC=C[C@@](CC)([C@@H](OC(C)=O)[C@]3(O)C(=O)OC)[C@H]45)C2)C1` (stereo not given in full), the Potency entry in [1], in assay [3], in [4] and in [6] was “inactive” each time. In assay [2], the result was inactive.

As for `C/C(=C\c1ccc(C(=O)O)cc1)c1ccc2c(c1)C(C)(C)CCC2(C)C`, the Potency entry in assay [1], in assay [3], in [4] and in assay [7] was “inactive” in each case. Also, the result in [2] was inactive. In addition, the values for the Potency (with Furin (Homo sapiens); in assay [8]; in [9]) were 21.5 µM (active), 24.1 µM (active) and 24.1 µM (active), respectively.

With `CCn1c(=O)[nH]c2cc(Cl)c(Cl)cc21`, the Potency entry in [1], in [3], in [4], in assay [5], in assay [6] and in assay [7] was “inactive” throughout. In addition, the result in [2] was inactive.

For the molecule `N=C(N)c1ccc(N)cc1`, the Potency result in assay [1], in assay [3], in [4] and in assay [6] was “inactive” in each case. In [2], the result was inactive.

`CN(C)CCCc1cc(C(=O)Nc2ccc(-c3ccncc3)cc2)ccc1O`: the Potency entry in assay [1], in assay [3], in assay [4] and in assay [6] was “inactive” throughout. The outcome in [2] was inactive.

In the case of `O=c1ccc2c(OCCCCc3ccccc3)c3ccoc3cc2o1`, the Potency entry in assay [1], in [3] and in assay [4] was “inactive” each time. In addition, in assay [2], the result was inactive. For the same molecule, in [6], the Potency is 26.7 µM (active).

In the case of `C[C@]12C=CC(=O)C=C1CC[C@@H]1C2=CC[C@]2(C)[C@@H](C(=O)CN3CCN(c4cc(N5CCCC5)nc(N5CCCC5)n4)CC3)CC[C@@H]12`, the Potency entry in assay [1], in assay [3], in assay [4] and in assay [6] was “inactive” each time. Also, in [2], the result was inactive.

Consider `NC(=O)c1ccccc1`, for which the Potency result in [1], in assay [3], in [4] and in assay [6] was “inactive” each time. Besides, the result in [2] was inactive.

For the molecule `NCC(O)c1ccc(O)c(O)c1` (stereo not given), the Potency entry in [1], in [3], in [4] and in assay [6] was “inactive” throughout. The outcome in assay [2] was inactive.

For the molecule `COc1ccc(CCN(C)CCc2ccc(OC)c(OC)c2)cc1OC`, the Potency result in [1], in assay [3], in assay [4], in assay [5], in assay [6] and in assay [7] was “inactive” in each case. The outcome in [2] was inactive.

Regarding `Fc1ccc(CN(C2=NCCN2)c2c(Cl)cccc2Cl)cc1`, the Potency entry in assay [1], in assay [3], in assay [4] and in assay [6] was “inactive” throughout. Further, the outcome in [2] was inactive.

Regarding `Nc1nc2c(cnn2CCc2ccccc2)c2nc(-c3ccco3)nn12`, the Potency result in [1], in [3], in assay [4] and in [7] was “inactive” throughout. For the same molecule, the result in assay [2] was inactive. Further, the Potency in [6] is 23.8 µM (active).

Consider `O=C(O)c1ccccc1Nc1cccc(OCc2ccc3ccccc3n2)c1`, for which the Potency entry (in assay [1]; in assay [3]; in assay [4]; in the assay with Furin (Homo sapiens); in [7]) was “inactive” throughout. The outcome in assay [2] was inactive. Besides, in assay [6], the Potency was 29.9 µM (active).

Take `CCCCCCCCCCCCCCCCCCOC[C@H](COP(=O)([O-])OCC[N+](C)(C)C)OC`: the Potency result in [1], in assay [3], in assay [4], in assay [5] and in assay [6] was “inactive” each time. In addition, the outcome in assay [2] was inactive. Also, in assay [7], the activity change, negative = inhibition is 2.23% [at 6.83 µM].

On to `CC(N)(Cc1ccc(O)c(O)c1)C(=O)O` (stereo not given), for which the Potency entry in [1], in assay [3], in [4] and in assay [6] was “inactive” throughout. For the same molecule, the outcome in [2] was inactive.

Consider `N[C@@H](Cc1c[nH]c2ccccc12)C(=O)O`, for which the Potency entry in assay [1], in assay [3], in assay [5] and in [6] was “inactive” throughout. Besides, in [2], the outcome was inactive.

For the molecule `Clc1nccc2c1ccc1ccccc12`, the Potency entry in [1] and in [3] was “inactive” in each case. Besides, the outcome in assay [2] was inactive. Besides, the Potency in [5] was 50.1 µM (active).

`NC(N)=NC(N)=Nc1cccc(Cl)c1`: the Potency result in [1], in assay [3], in [5], in [6] and in assay [7] was “inactive” each time. In addition, the outcome in assay [2] was inactive.

As for `CCCCCC[C@@H]([C@@H](C)O)n1cnc2c(N)ncnc21`, the Potency result in [1], in [3], in assay [4] and in assay [7] was “inactive” in each case. The result in assay [2] was inactive.

Consider `Nc1ncnc2c1nc(Sc1ccc(Cl)cc1)n2[C@H]1OC2COP(=O)(O)O[C@@H]2C1O` (stereo not given in full), for which the Potency result in assay [1], in assay [3] and in assay [5] was “inactive” throughout. For the same molecule, in [2], the result was inactive.

As to `CC(=O)SC1CC2=CC(=O)CC[C@]2(C)C2CC[C@@]3(C)C(CC[C@@]34CCC(=O)O4)C12` (stereo not given in full), the Potency entry in assay [1], in [3], in assay [5] and in assay [6] was “inactive” each time. Moreover, in assay [2], the outcome was inactive.

Source of the values: PubChem BioAssay (NCATS).
